Measurements taken from PubChem BioAssay (NCATS).
Inconclusive results are not listed. Entries that show only a call come without a potency. Values without a mark were called inactive. Activity calls are given as the source filed them. Calls follow the shape of the full dose curve.

Assay: Cytotoxicity counterscreen for inhibitors of SARS-CoV-2 cell entry (AID 1645845); also: nearly all actives have a fitted effect of over 50% in size
Settings: cell viability (SARS-CoV-2 entry assay cells); series mostly up to 57.1 µM; activity change, negative = cytotoxicity: at the top concentration
Source text: Assay Provider: Wei Zheng, Ph.D.
National Center for Advancing Translational Sciences, National Institute of Health, Rockville, MD.
SARS-CoV-2 spike protein, within the viral envelope, mediates viral attachment and infection of host cells. The SARS-CoV-2 spike protein specifically binds to the host receptor ACE2 (Angiotensin-converting enzyme 2). This interaction promotes endocytosis of the viral particle, additional events lead to viral-host cell membrane fusion and release of the viral contents, allowing viral replication.
While SARS-CoV-2 requires BSL-3 facilities for live virus work, pseudo-typed partices (PP) that incorporate SARS-CoV-2 spike proteins without replication elements could facilitate studies on viral entry mechanisms in a BSL-2 setting. This PP cell entry assay could also enable screening of small molecule compound libraries in BSL-2 setting to identify inhibitors of SARS-CoV-2 cell entry. To eliminate false positive compounds, ATP content cytotoxicity assay was screened in the same cell line.
SEQUENCE No. (e.g., 1, 2, 3, etc.); […] (e.g., Cells, Incubation, Reagent, etc.); VALUE and DESCRIPTION.
1. Cells. Seed 1500 HEK293-ACE2 cells (Expi293F with stable expression of human ACE2) in 2 uL/well media (DMEM, 10% FBS, 1x L-glutamine, 1x Pen/Strep, 1 ug/ml puromycin) in white 1536-well assay plates (Greiner #782073).
2. Incubation. Incubate at 37 C with 5% CO2 overnight (~16 h).
3. Compounds. Dispense 23 nL/well compounds in DMSO via pin transfer.
4. Incubation. Incubate for 1 h at 37C 5% CO2.
5. Reagent. Dispense 2 uL/well of media (DMEM, 10% FBS, 1x L-glutamine, 1x Pen/Strep, 1 ug/ml puromycin).
6. Incubation. Incubate at for 48h at 37C 5% CO2
7. Reagent. Dispense 4 uL/well of ATPLite 1step luminescence assay reagent (PerkinElmer #6016739).
8. Incubation. Incubate for 15 min at room temperature.
9. Detection. Read luminescence signal (Viewlux plate reader, PerkinElmer). Data was normalized with wells containing cells as 100%, and wells without cells (media only control) as 0%.
Potency is read from the fitted curve at half-maximal effect.

SMILES | activity change, negative = cytotoxicity | outcome | Potency
COc1ccc(CC2SC(=O)NC2=O)cc1C(=O)NCc1ccc(C(F)(F)F)cc1 (stereo not given) | 4.37% |  | 
CC(=O)Nc1ccc(OC[C@](C)(O)C(=O)Nc2ccc([N+](=O)[O-])c(C(F)(F)F)c2)cc1 |  | inactive | 
CN1[C@H]2CC(O)C[C@H]1[C@H]1O[C@H]12 (stereo not given in full) |  | inactive | 
CCCCn1c(=O)n(Cc2ccccc2F)c(=O)c2[nH]c(Cc3ccc(NC(C)=O)cc3)nc21 |  | inactive | 
Cc1cccc(-c2[nH]c(C(C)(C)C)nc2-c2ccc3nccnc3c2)n1 | -5.91% |  | 
CCN(CC)C(=O)c1ccc(C2=CC3(CCNCC3)Oc3cccc(O)c32)cc1 | 3.35% |  | 
CS(=O)(=O)c1ccc(C(=O)Nc2ccc(Cl)c(-c3ccccn3)c2)c(Cl)c1 |  |  | inactive
COc1nc(C)cnc1NS(=O)(=O)c1cccnc1-c1ccc(-c2nnco2)cc1 |  | inactive | 
Cc1ccccc1N=Nc1ccc(N=Nc2c(O)ccc3ccccc23)c(C)c1 |  | inactive | 
O=C(Nc1ccccc1-c1cn2c(CN3CCNCC3)csc2n1)c1cnc2ccccc2n1 |  |  | 7.08 µM (active)
CCOP(=O)(OCC)C(C)NC(=O)N(CCCl)N=O (stereo not given) |  |  | inactive
CC1=C(C/C=C(\C)CCC[C@H](C)CCC[C@H](C)CCCC(C)C)C(=O)c2ccccc2C1=O | 1.4% |  | 
Cc1ccnc(NS(=O)(=O)c2ccc(NC(=O)Nc3ccc(S(=O)(=O)Nc4nccc(C)n4)cc3)cc2)n1 |  | inactive | 
CCOC(=O)c1c(C(C#N)=CN)c2ccc(Cl)c(Cl)c2n1C | 1.38% |  | 
CC1(O)CC(c2nc(-c3ccc4ccc(-c5ccccc5)nc4c3)c3c(N)nccn23)C1 (stereo not given) | 1.17% |  | 
c1ccc(C2(c3ccccc3)CC2C2=NCCN2)cc1 (stereo not given) |  | inactive | 
CCC(C)(Oc1ccc(C2(c3ccc(OC(C)(CC)C(=O)O)cc3)CCCCC2)cc1)C(=O)O (stereo not given) |  |  | inactive
c1ccc2c(CCNc3ccc(Nc4ccncc4)cc3)c[nH]c2c1 |  |  | 17.8 µM (active)
CC(Cc1ccc(O)cc1)NCC(O)c1cc(O)cc(O)c1 (stereo not given) |  | inactive | 
Clc1ccccc1C(c1ccccc1)(c1ccccc1)n1cccn1 | -9.79% |  | 

SMILES | activity change, negative = cytotoxicity | outcome | Potency
CCNC(=O)C[C@@H]1N=C(c2ccc(Cl)cc2)c2cc(OC)ccc2-n2c(C)nnc21 | -1.19% |  | 
CC(C)(C)c1cc(C(=O)O)c(NC(=O)Nc2ccc3[nH]ncc3c2)s1 |  | inactive | 
C[C@@H](N)C(=O)O | 1.12% |  | 
CCOC(=O)C(C)Oc1cccc2c(=O)n(CC(=O)Nc3ccc4c(c3)OCCO4)ccc12 (stereo not given) |  | inactive | 
CCC(=O)O[C@@H]1C=C2CCC3C(CCC4(C)C3CC[C@@H]4OC(=O)CC)C2CC1 (stereo not given in full) | 4.72% |  | 
CNCc1ccc(-c2[nH]c3cc(F)cc4c3c2CCNC4=O)cc1 |  |  | inactive
C1Cc2[nH]nc(-c3nn[nH]n3)c2C1 |  | inactive | 
CCc1cc(Nc2nccc(-c3c(-c4ccc(OC)c(C(=O)Nc5c(F)cccc5F)c4)nc4ccccn34)n2)c(OC)cc1N1CCC(N2CCN(S(C)(=O)=O)CC2)CC1 |  | inactive | 
NC(CO)C(=O)NNCc1ccc(O)c(O)c1O (stereo not given) |  | inactive | 
O=C(Nc1cc(Cl)cc2c1[nH]c1cnccc12)c1cccnc1 | 2.68% [at 27.1 µM] |  | 
CN1C(=O)C(Cc2c[nH]c3ccccc23)NC1=S (stereo not given) |  | inactive | 
COc1ccccc1-c1cccc(-c2c(O)c3cc(C#N)c(Cl)cc3[nH]c2=O)c1 | -0.375% |  | 
CN(C)NC(=O)CCC(=O)O | -0.698% |  | 
S=c1[nH]c2ccccc2s1 |  | inactive | 
c1ccc(-c2nn3c(c2-c2ccnc4cc(OCCN5CCOCC5)ccc24)CCC3)nc1 | -6.53% |  | 
NCCS | 4.6% |  | 
Clc1ccc(C(c2ccc(Cl)cc2)n2cc[n+](CC(OCc3ccc(Cl)cc3Cl)c3ccc(Cl)cc3Cl)c2)cc1 (stereo not given) |  |  | 31.6 µM (active)
CC(C)c1onc(-c2c(Cl)cccc2Cl)c1COc1ccc(/C=C/c2cccc(C(=O)O)c2)c(Cl)c1 |  | inactive | 
Cc1cc(SCc2sc(-c3ccc(C(F)(F)F)cc3)nc2C)ccc1OCC(=O)O |  | inactive | 
Cn1c(NCCN(CCO)CCCc2ccc([N+](=O)[O-])cc2)cc(=O)n(C)c1=O |  |  | inactive
